This passage reports Potency and activity change, negative = cytotoxicity results from PubChem BioAssay (Tox21).

Inconclusive results are not listed. Where a call stands in place of a potency, no number is given. A number with no mark means an inactive call. Activity calls are given as the source filed them. Calls come from the whole dose curve; as a rule, active = well fitted cell-killing curve with a large enough effect in the repeat runs; inconclusive = weak or mixed curves, or effect the other way; inactive = flat fitted curve, though single readings scatter.

The nature of the test: qHTS assay to identify small molecule agonists of the TGF-beta/Smad signaling pathway - cell viability counter screen (AID 1346829). Note: top concentration of the series differs between compounds; nearly all actives have a fitted effect of over 45% in size. The settings on record: SBE-bla HEK293T viability, CellTiter-Glo luminescence, 5 h; series mostly up to 76.8 µM. From the text:
National Center for Advancing Translational Sciences [NCATS]
NIH Chemical Genomics Center [NCGC]
U.S. Environmental Protection Agency [EPA]
National Institutes of Environmental Health Sciences [NIEHS]
National Toxicology Program [NTP]
U.S. Food and Drug Administration [FDA]
Transforming growth factor beta (TGF-beta) superfamily consists of a large number of structurally related dimeric proteins that act as hormones or local mediators in regulating a wide range of biological functions. This superfamily includes TGF-betas themselves, the bone morphogenetic proteins (BMPs) and the activins. These ligands induce oligomerization of serine/threonine receptor kinases and phosphorylate the cytoplasmic signaling molecules of Smad protein family. CellSensor SBE-bla HEK 293T cell line (Life Technologies, Carlsbad, CA), responsive to TGF-beta was used to screen Tox21 10K compound library for identification of agonists/antagonists of the Smad signaling pathway. This cell line contains a beta-lactamase reporter gene under control of the Smad binding element (SBE) stably integrated into HEK 293T cells. Also cytotoxicity of the compounds was tested in parallel by measuring the cell viability using CellTiter-Glo assay system in the same wells.
Tox21 Assay Protocol Summary:
SBE-bla HEK 293T cells were dispensed at 4,000/well in 6 uL of assay medium into black wall/clear-bottom 1536-well plates using a Multidrop Combi (ThermoFisher Scientific, Waltham, MA) dispenser. After the assay plates were incubated at 37 C and 5% CO2 for an overnight, 23 nL of compounds dissolved in DMSO, positive controls or DMSO only was transferred to the assay plate by a Pintool station (Kalypsys, San Diego, CA). The assay plates were incubated at 37 C and 5% CO2 for 5 hr. One uL of LiveBLAzer B/G FRET substrate (Life Technologies) was added using a Flying Reagent Dispenser (FRD, Aurora Discovery, San Diego, CA) and the plates were incubated at room temperature for 2 hr. Fluorescence intensity (405 nm excitation, 460 nm and 530 nm emissions) was measured using an Envision plate reader (PerkinElmer, Shelton, CT). For cytotoxicity read, 4 uL of CellTiter-Glo reagent (Promega Corporation, Madison, WI) was added to each well of the assay plates using FRD. After 30min incubation at room temperature, the luminescence intensity was measured using ViewLux plate reader (PerkinElmer).
Background: qHTS replaces the single test concentration by a dilution series.
In the case of `CNC(=O)Oc1cc(C)c(N(C)C)c(C)c1`, the Potency result is “inactive”.

As for `OCC(Cl)CCl` (stereo not given), the Potency entry was “inactive”. Still for that read-out and setting: the value for `CCN(CC)C1CCCCC1` was “inactive”; that for `CN(C)CCN(C)C` was “inactive”; that for `N=C(N)[Se]` was “inactive”. On the same count and under the same terms, the value for `CC(C)(O)C(Cl)(Cl)Cl` was “inactive”. Still for that read-out and setting: the value for `CON(C)C(=O)Nc1ccc(Br)c(Cl)c1` was “inactive”. Turning to `COc1ccc(CN2CCNCC2)c(OC)c1OC`, the Potency entry is “inactive”. The same measure, in the same setting: the value for `Oc1ccc(Cc2ccc(O)cc2)cc1` was “inactive”. The same measure, in the same setting: the value for `CCC(C)C(C)(COC(N)=O)COC(N)=O` (stereo not given) was “inactive”; that for `CC1N=C(N)OC1c1ccccc1` (stereo not given) was “inactive”; that for `CCN[C@H](C)Cc1cccc(C(F)(F)F)c1` was “inactive”.

As to `CC(=O)OCC1=C(C(=O)O)N2C(=O)[C@@H](N)[C@H]2SC1`, the activity change, negative = cytotoxicity was -0.572% [at 15.8 µM]. In the case of `ClCC1CO1` (stereo not given), the Potency result was “inactive”. Still for that read-out and setting: the value for `COc1ccc(C=O)cc1O` was “inactive”; that for `CN=CNc1ccc(C)cc1C` was “inactive”.

Take `CC(C)(C)c1cc(O)ccc1O`: the Potency entry is “inactive”.

Turning to `CCOC(=O)C(SP(=S)(OC)OC)c1ccccc1` (stereo not given), the Potency entry is “inactive”. In the case of `C=C1CC[C@@]2(O)[C@H]3Cc4ccc(O)c5c4[C@@]2(CCN3CC2CC2)[C@H]1O5`, the Potency result was “inactive”. Still for that read-out and setting: the value for `O=C(Cl)OCc1ccccc1` was “inactive”. As for `Cc1ccc(S(=O)(=O)N[C@@H](CCCCN)C(=O)CCl)cc1`, the Potency entry was “inactive”.

Regarding `CCOC1Oc2ccc(OS(C)(=O)=O)cc2C1(C)C` (stereo not given), the Potency entry was “inactive”. With `CC(C)(C)C(=O)C(Cl)Cl`, the Potency entry was “inactive”.

Consider `CC#Cc1cc(C)nc(Nc2ccccc2)n1`, for which the Potency result is “inactive”. On the same count and under the same terms, the value for `C=CC1(C)OC(=O)N(c2cc(Cl)cc(Cl)c2)C1=O` (stereo not given) was “inactive”; that for `CCC1(c2cccc(O)c2)CCCCN(C)C1` (stereo not given) was “inactive”; that for `COC(=O)c1ccccc1CS(=O)(=O)NC(=O)Nc1nc(OC)cc(OC)n1` was “inactive”.

Take `CCCCS(=O)(=O)Cl`: the Potency entry was “inactive”. On the same count and under the same terms, the value for `Oc1ccc2c3c1O[C@H]1[C@@H](O)C=C[C@H]4[C@@H](C2)NCC[C@@]341` was “inactive”; that for `CC[C@H](O)C(C[C@H](C)N(C)C)(c1ccccc1)c1ccccc1` was “inactive”. The same measure, in the same setting: the value for `COc1cc(CC(C)N)cc(OC)c1OC` (stereo not given) was “inactive”. The same measure, in the same setting: the value for `CC(C)(C)NC[C@H](O)c1ccc(O)cc1Cl` was “inactive”; that for `CCSC(=O)Cl` was “inactive”; that for `CCOc1cc(OP(=S)(OC)OC)nc(CC)n1` was “inactive”.

In the case of `COc1ccccc1OC`, the Potency entry was “inactive”. Still for that read-out and setting: the value for `CCOP(=S)(OCC)SCCl` was “inactive”.

As to `COC(=O)[C@@H](N)CCCN/C(N)=N/[N+](=O)[O-]`, the Potency result was “inactive”. On the same count and under the same terms, the value for `BrCCc1ccccc1` was “inactive”; that for `Nc1c(Cl)c(F)nc(OCC(=O)O)c1Cl` was “inactive”; that for `O=C1CC(=O)NC(=O)N1` was “inactive”.
